Where “and” joins values, the source holds several entries; their conditions need not be identical. Equal entries are not always repeated. Records with an inconclusive call do not appear. Entries that show only a call come without a potency. More than one record can exist for a structure, and the calls need not agree. Calls of active or inactive are those of the source. Unless noted, calls follow the shape of the dose curve; as a rule, active = well fitted curve in the direction sought with a large enough effect in the repeat runs; inconclusive = weak or mixed curves; inactive = no such curve, though single readings can be large; an effect the other way counts as inactive or inconclusive.
Columns and labels:
[1] = qHTS assay to identify small molecule antagonists of the estrogen related receptor (ERR) signaling pathway from Tox21 library - cell viability counter screen (AID 1224834); also: nearly all actives have a fitted effect of over 30% in size; also: potency is read from the fitted curve at half-maximal effect
Summary of the method: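 In this quantitative HTS format, ERR cells receive compounds in DMSO and are incubated for 17.5 h at 37 C. Live-cell protease activity is then detected with CellTiter-Fluor.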

[2] = biological target: Luciferin 4-monooxygenase (Photinus pyralis) (UniProt P08659); assay: qHTS assay to identify small molecule inhibitors of firefly luciferase (AID 1224835); also: nearly all actives have a fitted effect of over 25% in size
Sequence of Luciferin 4-monooxygenase (Photinus pyralis) (P08659 whole entry, looked up): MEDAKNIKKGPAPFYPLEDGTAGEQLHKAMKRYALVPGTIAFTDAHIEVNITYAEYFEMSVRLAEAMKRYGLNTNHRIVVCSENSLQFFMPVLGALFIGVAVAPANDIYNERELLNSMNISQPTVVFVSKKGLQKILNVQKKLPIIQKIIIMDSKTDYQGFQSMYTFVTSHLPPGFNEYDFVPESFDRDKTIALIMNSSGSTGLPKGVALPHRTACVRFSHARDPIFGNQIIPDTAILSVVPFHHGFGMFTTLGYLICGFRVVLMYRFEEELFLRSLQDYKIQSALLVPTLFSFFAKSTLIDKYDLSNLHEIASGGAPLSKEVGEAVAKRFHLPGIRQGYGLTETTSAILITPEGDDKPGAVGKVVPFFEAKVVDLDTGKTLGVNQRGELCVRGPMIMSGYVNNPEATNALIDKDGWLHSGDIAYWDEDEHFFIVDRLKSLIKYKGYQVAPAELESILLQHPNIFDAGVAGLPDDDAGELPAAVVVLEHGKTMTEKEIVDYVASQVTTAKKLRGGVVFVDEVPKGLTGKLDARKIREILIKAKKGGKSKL
Summary of the method: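 Quantitative HTS format; KM concentrations of both substrates. Purified P. pyralis FLuc activity quantified from luminescence images.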

[3] = qHTS assay to identify small molecule agonists of the constitutive androstane receptor (CAR) signaling pathway - cell viability counter screen (AID 1224836); also: nearly all actives have a fitted effect of over 45% in size
Summary of the method: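 Fluorescence from CellTiter-Fluor indicates live cells after 23 h exposure. The human hepatoma line expresses hCAR and a CYP2B6-2.2kb reporter. Incubation medium contains 0.75 uM PK11195 (final).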

[4] = qHTS assay to identify small molecule antagonists of the constitutive androstane receptor (CAR) signaling pathway - cell viability counter screen (AID 1224837); also: nearly all actives have a fitted effect of over 45% in size
Summary of the method: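 In quantitative HTS format, compounds at 15 concentrations were applied to HepG2 cells double-transfected with hCAR and CYP2B6-2.2kb under 50 nM CITCO stimulation; live-cell protease activity was read after 23 hr via CellTiter-Fluor.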

[5] = qHTS assay to identify small molecule antagonists of the estrogen related receptor signaling pathway with the pleiotropic PPARgamma coactivator (PGC) from Tox21 10K library - cell viability counter screen (AID 1224840; active = well fitted cell-killing curve with a large enough effect in the repeat runs, not every such curve was filed as active; also: nearly all actives have a fitted effect of over 40% in size)
Summary of the method: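 Viability counter screen, PGC/ERR cells: 17.5 h compound exposure at 37 C, CellTiter-Fluor fluorescence endpoint.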

[6] = qHTS assay to identify small molecule agonists of the hypoxia (HIF-1) signaling pathway - cell viability counter screen (AID 1224844; calls by dose curve; also: nearly all actives have a fitted effect of over 50% in size)
Summary of the method: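 Same wells as the HIF-1 reporter screen; ME-180 cells carrying HRE-bla, 17 hr treatment at 37C; CellTiter-Glo luminescence read after 30 min at room temperature.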

[7] = qHTS assay to identify small molecule agonists of H2AX (AID 1224845; active = well fitted activation curve with a large enough effect in the signal ratio in the repeat runs, not every such curve was filed as active; the % refers to the signal ratio)
Summary of the method: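 Wild-type CHO-K1 cells plated overnight, then exposed 3 hr at 37C to compounds at 15 concentrations (0.76% DMSO). Lysed, then HTRF anti-pH2AX(S139)-cryptate/anti-H2AX-d2 detection after 24 hr at room temperature; emissions 665 and 620 nm.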

[8] = qHTS assay to identify small molecule agonists of H2AX - cell viability counter screen (AID 1224847; calls by dose curve; also: top concentration of the series differs between compounds; nearly all actives have a fitted effect of over 30% in size)
Summary of the method: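 Viability of CHO-K1 (wild type) cells after 3 hr compound exposure was measured by CellTiter-Glo luminescence.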

[9] = qHTS RealTime-Glo MT Cell Viability Assay in HepG2 cells - 24 hour (AID 1224867); also: nearly all actives have a fitted effect of over 50% in size
Summary of the method: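 Tox21 10K library screened in qHTS format on HepG2 cells carrying RealTime-Glo reagents. Compounds were added after a 5 h preincubation, and the luminescent signal from continuous culture was measured repeatedly during 40 h treatment.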

[10] = qHTS RealTime-Glo MT Cell Viability Assay in HEK293 cells - 32 hour (AID 1224868); also: nearly all actives have a fitted effect of over 50% in size; also: potency is read from the fitted curve at half-maximal effect
Summary of the method: (§1)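 Luminescence generated by NanoLuc from substrate produced by living HEK293 cells served as the viability signal. Each value reflects the reading at its stated time point during continuous 40 h compound exposure at 37 C.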

[11] = A CellTox Green Cytotoxicity Assay to monitor cytotoxicity in HEK293 cells - 0 hour (AID 1224869); also: nearly all actives have a fitted effect of over 50% in size
Summary of the method: (§2)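 Homogeneous no-lysis format: HEK293 cell suspension mixed with CellTox Green reagent, seeded, incubated 5 h at 37 C/5% CO2, then dosed by pintool with compound in DMSO.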

[12] = qHTS RealTime-Glo MT Cell Viability Assay in HepG2 cells - 40 hour (AID 1224870); also: nearly all actives have a fitted effect of over 50% in size; also: potency is read from the fitted curve at half-maximal effect
Summary of the method: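 HepG2 cells mixed with RealTime-Glo MT reagents (NanoLuc plus cell-permeant prosubstrate) were seeded at 600 cells/well, incubated 5 h at 37 C/5% CO2, then pinned with compounds in DMSO; nonlytic luminescence tracked viability during 40 h treatment.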

[13] = A CellTox Green Cytotoxicity Assay to monitor cytotoxicity in HEK293 cells - 40 hour (AID 1224871); also: nearly all actives have a fitted effect of over 45% in size; also: potency is read from the fitted curve at half-maximal effect
Summary of the method: as §2

[14] = qHTS RealTime-Glo MT Cell Viability Assay in HEK293 cells - 16 hour (AID 1224872)
Summary of the method: as §1

[15] = biological target: Nuclear receptor subfamily 1 group I member 3 (Homo sapiens) (UniProt Q14994); assay: qHTS assay to identify small molecule antagonists of the constitutive androstane receptor (CAR) signaling pathway (AID 1224838); also: nearly all actives have a fitted effect of over 40% in size
Sequence of Nuclear receptor subfamily 1 group I member 3 (Homo sapiens) (Q14994 whole entry, looked up): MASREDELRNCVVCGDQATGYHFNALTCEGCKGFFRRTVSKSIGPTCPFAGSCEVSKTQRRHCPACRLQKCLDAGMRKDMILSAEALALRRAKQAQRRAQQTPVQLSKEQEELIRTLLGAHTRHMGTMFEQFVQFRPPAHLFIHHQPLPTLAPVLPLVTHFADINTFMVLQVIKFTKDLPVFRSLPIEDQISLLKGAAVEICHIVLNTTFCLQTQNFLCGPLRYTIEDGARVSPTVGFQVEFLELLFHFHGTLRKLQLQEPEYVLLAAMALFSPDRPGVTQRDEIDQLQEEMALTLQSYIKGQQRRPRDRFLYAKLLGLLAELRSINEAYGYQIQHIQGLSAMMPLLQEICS
Summary of the method: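 CITCO-stimulated (50 nM final) HepG2 cells stably transfected with hCAR and CYP2B6-2.2kb luciferase were exposed to compounds at 15 concentrations for 24 h at 37 C/5% CO2. A luciferase reagent was added and luminescence recorded after 30 min.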

[16] = biological target: Nuclear receptor subfamily 1 group I member 3 (Homo sapiens) (UniProt Q14994); assay: qHTS assay to identify small molecule agonists of the constitutive androstane receptor (CAR) signaling pathway (AID 1224839); also: nearly all actives have a fitted effect of over 15% in size; also: potency is read from the fitted curve at half-maximal effect;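 as to activation: HepG2 cells stably carrying human CAR and a CYP2B6 luciferase reporter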
Summary of the method: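 Stable hCAR/CYP2B6-2.2kb HepG2 line in DMEM with 10% FBS; compounds (15 concentrations) and 0.75 uM PK11195 final, 24 h at 37 C/5% CO2, then ONE-Glo luminescence after 30 min.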

[17] = qHTS assay to identify small molecule antagonists of the estrogen related receptor signaling pathway with the pleiotropic PPARgamma coactivator (PGC) from Tox21 10K library (AID 1224841; call rule not given here)
Summary of the method: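 In the PGC/ERR line, DMSO solutions of test chemicals are pin-delivered to 2,000 cells/well six hours after dispensing. Following eighteen hours' incubation, One-Glo reagent is added and luminescence recorded.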

[18] = biological target: Thyrotropin receptor (Homo sapiens) (UniProt P16473); assay: qHTS assay to identify small molecule agonists of the thyroid stimulating hormone receptor (TSHR) signaling pathway (AID 1224843; calls by dose curve; also: nearly all actives have a fitted effect of over 45% in size)
Sequence of Thyrotropin receptor (Homo sapiens) (P16473 whole entry, looked up): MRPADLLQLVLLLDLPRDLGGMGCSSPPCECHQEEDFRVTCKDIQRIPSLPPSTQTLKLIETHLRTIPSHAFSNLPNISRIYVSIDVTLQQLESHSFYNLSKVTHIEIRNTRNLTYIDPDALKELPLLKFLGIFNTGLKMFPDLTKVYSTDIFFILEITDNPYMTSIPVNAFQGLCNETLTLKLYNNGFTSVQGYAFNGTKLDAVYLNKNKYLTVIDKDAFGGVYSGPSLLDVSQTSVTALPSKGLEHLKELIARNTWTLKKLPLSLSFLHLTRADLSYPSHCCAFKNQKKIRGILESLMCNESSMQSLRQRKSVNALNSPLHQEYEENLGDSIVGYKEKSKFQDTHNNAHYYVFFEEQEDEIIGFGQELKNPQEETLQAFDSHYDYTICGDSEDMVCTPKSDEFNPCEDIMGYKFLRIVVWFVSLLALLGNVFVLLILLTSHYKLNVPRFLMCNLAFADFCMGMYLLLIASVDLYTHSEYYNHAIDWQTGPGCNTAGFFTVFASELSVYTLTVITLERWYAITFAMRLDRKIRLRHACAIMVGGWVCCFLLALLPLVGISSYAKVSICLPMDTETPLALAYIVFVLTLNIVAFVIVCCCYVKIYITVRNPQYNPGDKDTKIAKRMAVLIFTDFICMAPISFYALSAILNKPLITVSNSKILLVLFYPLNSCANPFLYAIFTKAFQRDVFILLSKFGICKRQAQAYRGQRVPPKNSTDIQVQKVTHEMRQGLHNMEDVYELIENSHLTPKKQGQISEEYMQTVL
Summary of the method: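 Compounds are titrated over 15 concentrations, in triplicate, onto TSHR-HEK293 cells seeded at 800/well. Plates sit 30 min at room temperature before cAMP-d2 and anti-cAMP cryptate are added; signal is read after a further hour.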

[19] = qHTS assay to identify small molecule agonists of the hypoxia (HIF-1) signaling pathway (AID 1224846; active = well fitted activation curve with a large enough effect in the signal ratio in the repeat runs, not every such curve was filed as active; the % refers to the signal ratio)
Summary of the method: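 In ME-180 cells bearing an HRE-bla construct, 17 h treatment with DMSO-dissolved compounds at 37C was followed by CCF4-AM loading to quantify reporter induction.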

[20] = qHTS assay to identify small molecule agonists of the estrogen related receptor (ERR) signaling pathway from Tox21 library (AID 1224849; calls by dose curve; also: nearly all actives have a fitted effect of over 15% in size); settings: ERR reporter cell line, ONE-Glo luciferase, 18 h
Summary of the method: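 Reporter cells (ERR, NTP source) treated with Tox21 10K compounds 18 h, 37 C. Readout: ONE-Glo luminescence, 30 min RT.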

## O=C(O)CS
[1]
  Potency: inactive
[2]
  Potency: inactive
[3]
  Potency: inactive
[4]
  Potency: inactive
[5]
  Potency: inactive
[6]
  Potency: inactive
[7]
  outcome: inactive
[8]
  outcome: inactive
[9]
  Potency: inactive
[10]
  Potency: inactive
[11]
  outcome: inactive
[12]
  Potency: inactive
[13]
  Potency: inactive
[14]
  Potency: inactive

## CC1(C)[C@@H]2CC[C@@]1(C)C(=O)C2
[2]
  Potency: inactive
[3]
  Potency: inactive
[4]
  Potency: inactive
[15]
  Potency: inactive
[16]
  Potency: inactive
[5]
  Potency: inactive
[17]
  Potency: inactive
[18]
  outcome: inactive
[6]
  Potency: inactive
[7]
  outcome: inactive
[19]
  outcome: inactive
[8]
  outcome: inactive
[20]; at 42.5 µM (top of the series)
  activity change, positive = activation: 1.44% (inactive)
[20]; at 92.4 µM (top of the series)
  activity change, positive = activation: 5.63% (inactive) and 2.83% (inactive)
[9]
  Potency: inactive
[10]
  Potency: inactive
[11]
  outcome: inactive
[12]
  Potency: inactive
[13]
  Potency: inactive and 7.56 µM (active)
[14]
  Potency: inactive

## CCOc1ccc(NC(=O)CC(C)O)cc1 (stereo unspecified)
[1]
  Potency: inactive
[2]
  Potency: inactive
[3]
  Potency: inactive
[4]
  Potency: inactive
[5]
  Potency: inactive
[18]
  outcome: inactive
[6]
  Potency: inactive
[7]
  outcome: inactive
[19]
  outcome: inactive
[8]
  outcome: inactive
[9]
  Potency: inactive
[10]
  Potency: inactive
[11]
  outcome: inactive
[12]
  Potency: inactive
[13]
  Potency: inactive
[14]
  Potency: inactive

## COc1ccc2[nH]cc(CCNC(C)=O)c2c1
[2]
  Potency: inactive
[3]
  Potency: inactive
[4]
  Potency: inactive
[15]
  Potency: inactive
[16]
  Potency: inactive
[5]
  Potency: inactive
[17]
  Potency: inactive
[18]
  outcome: inactive
[6]
  Potency: inactive
[7]
  outcome: inactive
[8]
  outcome: inactive
[20]; at 42.5 µM (top of the series)
  activity change, positive = activation: 6.1% (inactive)
[20]; at 92.4 µM (top of the series)
  activity change, positive = activation: 9.68% (inactive) and -2.51% (inactive)
[9]
  Potency: inactive
[10]
  Potency: inactive
[11]
  outcome: inactive
[12]
  Potency: inactive
[13]
  Potency: inactive
[14]
  Potency: inactive

## CCCCC(CC)COC(=O)/C=C/c1ccc(OC)cc1 (stereo unspecified)
[1]
  Potency: inactive
[2]
  Potency: inactive
[3]
  Potency: inactive
[4]
  Potency: inactive
[15]
  Potency: inactive
[16]
  Potency: inactive
[5]
  Potency: inactive
[17]
  Potency: inactive
[18]
  outcome: inactive
[6]
  Potency: inactive
[7]
  outcome: inactive
[19]
  outcome: inactive
[8]
  outcome: inactive
[20]; at 42.5 µM (top of the series)
  activity change, positive = activation: -9.11% (inactive)
[20]; at 92.4 µM (top of the series)
  activity change, positive = activation: 7.09% (inactive) and -5.92% (inactive)
[9]
  Potency: inactive
[10]
  Potency: inactive
[11]
  outcome: inactive
[12]
  Potency: inactive
[13]
  Potency: inactive
[14]
  Potency: inactive

## Oc1ccc(/C=C/c2cc(O)cc(O)c2)cc1
[1]
  Potency: 21.9 µM (active) and 21.7 µM (active) and 26.6 µM (active)
[3]
  Potency: inactive
[4]
  Potency: inactive
[15]
  Potency: inactive
[16]
  Potency: 19.5 µM (active) and 21.7 µM (active) and 29.8 µM (active)
[5]
  Potency: inactive
[17]
  Potency: inactive
[18]
  outcome: inactive
[6]
  Potency: inactive
[20]; at 42.5 µM (top of the series)
  activity change, positive = activation: 132% (active)
[20]; at 92.4 µM (top of the series)
  activity change, positive = activation: 0.861% (active) and 27.4% (active)
[9]
  Potency: inactive
[10]
  Potency: 19.7 µM (active)
[11]
  outcome: inactive
[12]
  Potency: inactive
[13]
  Potency: inactive
[14]
  Potency: inactive

## N=C(N)c1ccc(OCCCCCOc2ccc(C(=N)N)cc2)cc1
[1]
  Potency: inactive
[2]
  Potency: inactive
[3]
  Potency: inactive
[5]
  Potency: inactive
[18]
  outcome: inactive
[6]
  Potency: inactive
[7]
  outcome: inactive
[19]
  outcome: inactive
[8]
  outcome: inactive
[9]
  Potency: inactive
[10]
  Potency: 12.2 µM (active) and 16.6 µM (active)
[11]
  outcome: inactive
[12]
  Potency: 54.7 µM (active) and inactive
[13]
  Potency: 48.8 µM (active) and 46.8 µM (active) and inactive

From PubChem BioAssay (Tox21)
